Experimental data published in ChEMBL document CHEMBL3988442, “University of Dundee, Small-Polar-MMV Screening Library” (2021).
Several values for one entry are separate records, joined by “and”; a condition that tells them apart may be missing. Equal entries are not always repeated. The campaign covered roughly 34,000 compounds. About 290 (0.85%) showed an effect of 50% or more. Shown is part of a subset that was picked to be rich in strong results.

System: Plasmodium falciparum
Assay: Plasmodium falciparum sporozoite viability assay
Format: functional, organism-based
Design: scale not given: in the data most compounds retested in dose-response had high values

Cl.OC1(c2ccc(F)cc2)CCN(Cc2ccccc2N2CCCC2)CC1
Percent Effect: 10.2%

Cc1ccc(C(C)NC(=O)CNCCn2cccn2)cc1C (stereo not given)
Percent Effect: -5.595%

Cc1nc(CN2CCC2(CCCc2ccccn2)C(=O)N(C)C)co1 (stereo not given)
Percent Effect: 12.32%

CC1CCN(S(=O)(=O)NCc2ccccc2Cn2cccn2)CC1
Percent Effect: 3.533%

Cc1ccccc1CCNC(=O)CN1CCCC(Cn2cncn2)C1 (stereo not given)
Percent Effect: 7.953%

CCOCc1ncn2c1CN(C(=O)Nc1ccccc1CC)CC2
Percent Effect: 3.671%

CCNc1cc2c(nn1)CCN(C(=O)c1ccc3c(c1)OCO3)C2
Percent Effect: 6.984%

O=C1[C@H]2CN(S(=O)(=O)C3CC3)C[C@H]2CN1CC1CC1
Percent Effect: 4.506%

O=C(Cc1ccc(F)cc1)N1CCn2c(Cn3cncn3)cnc2C1
Percent Effect: 8.505%

CCn1ncc2c1CCCC2NCc1cccc2c1OCO2 (stereo not given)
Percent Effect (10 mM as filed; unlikely as a test dose): 87.89% and 80.38% and 88.9%

COc1ccc(CN(Cc2ccccn2)Cc2cncn2C)cc1.O=C(O)CC(O)(CC(=O)O)C(=O)O
Percent Effect: 3.185%

c1cncc(CN2CCCC3(COCCN(c4cncnc4)C3)C2)c1 (stereo not given)
Percent Effect: -1.976%

Cc1cc(N2CCC(c3n[nH]c4nccnc34)CC2)ncn1
Percent Effect: 7.584%

CSc1cc2c(cc1NC(=O)NCCn1ccnc1)OCCO2
Percent Effect (10 mM as filed; unlikely as a test dose): 101.5% and 100.4% and 104.7%

Cc1ccc(CN2CC[C@@H]3[C@@H](CO[C@H]3CN3CCN(C)CC3)C2)s1.O=C(O)C(F)(F)F.O=C(O)C(F)(F)F.O=C(O)C(F)(F)F
Percent Effect: 10.79%

Cc1ncncc1-c1ccnc(NC(C)C)n1
Percent Effect: -0.5927%

CN(CCc1ccccn1)C(=O)c1cnn(-c2ccccc2F)c1N
Percent Effect: -5.321%

c1cnc(-c2nc(CN3CCCC(N4CCCC4)C3)cs2)nc1 (stereo not given)
Percent Effect: 5.451%

Cc1ccnc(NC(=O)C2(n3cnnn3)CCCCC2)c1
Percent Effect: -7.357%

Cc1ccc(Nc2nccc(C3CCN(C(=O)CN)C3)n2)nc1.Cl (stereo not given)
Percent Effect (10 mM as filed; unlikely as a test dose): 81.99% and 45.72% and 74.53%

O=C(CC1CC1)N1CCc2ncc(Cn3cncn3)n2CC1.O=C(O)C(F)(F)F
Percent Effect: 2.491%

Nc1ncc(-c2ccc(Cl)cc2)c(C2CCCNC2)n1 (stereo not given)
Percent Effect: 17.56%

O=C(c1cc(=O)c(OCc2ccccc2)co1)N1CCSCC1
Percent Effect: -8.629%

Cc1nn(C)cc1CN1CCC(c2ncc(Cl)cc2S(C)(=O)=O)CC1
Percent Effect: 3.927%

CCc1nc(CN2CCN(CC(O)c3ccccc3)CC2)no1 (stereo not given)
Percent Effect (10 mM as filed; unlikely as a test dose): 4.576% and 5.713% and -3.353%

O=C(O)C(F)(F)F.O=C1COC2(CCN(Cc3ccoc3)CC2)CN1c1ccsc1
Percent Effect: -2.422%

CN(C)C(=O)c1sc2ncccc2c1C1CNCCO1.Cl (stereo not given)
Percent Effect: -1.679%

CN(C)CCNC(=O)c1cc(-c2cnc(N(C)C)nc2)cn1CC1CC1
Percent Effect: 2.417%

COCCN1CCCC1c1ccnc(-c2ccccc2)n1 (stereo not given)
Percent Effect: 6.777%

COc1c(C2CCCN2C(=O)c2ccc3c(c2)OCO3)c(C)nn1C (stereo not given)
Percent Effect: 6.2%

CNc1cncc(C2CCCN2C(=O)c2ccc3c(c2)CCC3)n1 (stereo not given)
Percent Effect: 5.523%

Cc1nccn1CCCC(=O)N1CCCC(c2noc(C(C)C)n2)C1 (stereo not given)
Percent Effect: 1.926%

COc1ccccc1CNC(Cc1cccs1)c1nc(C)cs1.Cl (stereo not given)
Percent Effect: -2.216%

O=C(Cc1ccc2c(c1)OCCO2)N1CCCC(n2cccn2)C1 (stereo not given)
Percent Effect (10 mM as filed; unlikely as a test dose): 49.54% and 51.7% and 51.33%

CN1CCN(C(=O)[C@H]2C[C@H]3[C@H](CCN3Cc3nccs3)O2)CC1
Percent Effect: 0.9025%

Cc1cc(CN2CCN(C(=O)c3sccc3C3CC3)CC2)no1
Percent Effect: 1.531%

CC(=O)N1CCCC(C(=O)c2cnn(-c3ccc(F)cc3)c2N)C1 (stereo not given)
Percent Effect (10 mM as filed; unlikely as a test dose): 27.98% and 70.48% and 45.02%

CCN(CC)CCCNc1nc(C)nc2c1CCN(C)C2.O=C(O)CC(O)(CC(=O)O)C(=O)O
Percent Effect: 7.039%

CCC(=O)NC1CCCN(C(=O)Nc2cc(-c3ccccc3)on2)C1 (stereo not given)
Percent Effect (10 mM as filed; unlikely as a test dose): 86.86% and 95.97%

CC(C(=O)NCc1ccnc(N2CCOCC2)c1)n1cccn1 (stereo not given)
Percent Effect: 3.476%

CC(C)NC(=O)c1csc(NC2CC2)n1
Percent Effect: -5.904%

Cc1cncnc1C1CCN(CC2CC2)CC1
Percent Effect: 1.471%

CN(C)C(=O)CCNC(=O)Nc1sc2ccccc2c1Cl
Percent Effect (10 mM as filed; unlikely as a test dose): 44.04% and 58.57% and 53.39%

CN(C)c1ncc(-c2ccc(F)cc2)c(C2CNCCO2)n1.Cl (stereo not given)
Percent Effect: 8.117%

CC(C)COCCCNC(=O)NCC(O)c1cccc(F)c1 (stereo not given)
Percent Effect: 2.496%

COc1ccccc1CN1CCC2(CCC(C(=O)N(C)C)O2)CC1 (stereo not given)
Percent Effect: 9.72%

Cc1cc(C)n(CC2CCCCN2CC(=O)NC2CCOCC2)n1 (stereo not given)
Percent Effect: 14.15%

CC(Cn1cccn1)NC(=O)NCCc1cccnc1 (stereo not given)
Percent Effect: 12%

c1ccc(OCCN2CCc3c(ncn3C3CC3)C2)cc1
Percent Effect: 1.314%

CN1CCC(c2cnc(NCc3nccn3C)cn2)CC1
Percent Effect (10 mM as filed; unlikely as a test dose): 45.14% and 64.85% and 67.7%

CCn1cc(C(=O)N2CCOC(c3nc(-c4cccs4)no3)C2)cn1 (stereo not given)
Percent Effect (10 mM as filed; unlikely as a test dose): 66.92% and 76% and 54.9%

CC1=N[C@@]2(CC[C@@H]3CN(C(=O)NCCc4ccccc4)C[C@@H]32)C(=O)N1
Percent Effect: 2.735%

OCC1CCCN1c1cc(NCc2ccccn2)ncn1 (stereo not given)
Percent Effect (10 mM as filed; unlikely as a test dose): -21.68% and -23.27%

CCCNCc1ccc(OCc2ccc3c(c2)OCCO3)cc1.Cl
Percent Effect (10 mM as filed; unlikely as a test dose): -30.54% and -21.42%

Cc1cc(C)nc(N2CCC(CNC(=O)c3ccccn3)CC2)n1
Percent Effect: 1.904%

Cc1noc(C)c1C(=O)N1C[C@@H]2CN(Cc3cccnc3)CCO[C@@H]2C1
Percent Effect: -15.82%

O=C(Nc1ccccc1)c1nn(C2CCS(=O)(=O)C2)c2c1CCCC2 (stereo not given)
Percent Effect (10 mM as filed; unlikely as a test dose): 23.34% and 42.14% and 38.32%

CN(C)c1ccc(C(=O)N2CCCN(Cc3cnn(C)c3)CC2)nn1
Percent Effect: -1.596%

CS(=O)(=O)CCCNC(=O)Nc1sc2ccccc2c1Cl
Percent Effect (10 mM as filed; unlikely as a test dose): -22.09% and -10.77% and -17.84%

Fc1ccc(-c2noc([C@@H]3Cc4nc[nH]c4CN3)n2)cc1
Percent Effect (10 mM as filed; unlikely as a test dose): 27.52% and 35.27%
